Screening data deposited in PubChem by several laboratories.
Most compounds without a hit are left out; they make up all but 1.6% or so of the library.
LYPLA1 inh: counter-screen for PME1 inhibitors: inhibitors of human LYPLA1; O75608; recombinant LYPLA1, FP-Rh probe fluorescence polarization; inhibition, % at 5.9 µM; hit rate 0.16% among 320,000; AID 2174;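 active means inhibition above the mean of all tested compounds plus 3 SD, set per campaign, cut at about 14% in these data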;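 further: inhibitors block serine hydrolase probe labeling of LYPLA1 so polarization falls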
MEX-5 binding: C. elegans MEX-5 TCR-2 RNA binding activity; Q9XUB2; MEX-5/FITC-TCR2 RNA binding, fluorescence polarization; active compounds read low; activity score (negative = inhibition of binding), % at 10 µM; hit rate 0.38% among 300,000; AID 1832;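 active means inhibition past about -25% in most replicates, and total fluorescence under double the plate's negative control median, limit read from the data; inconclusive means replicates evenly split on the limit, or fluorescence at least double controls; inactive means too little inhibition in most replicates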
Target sequence (Q9XUB2 whole entry, looked up): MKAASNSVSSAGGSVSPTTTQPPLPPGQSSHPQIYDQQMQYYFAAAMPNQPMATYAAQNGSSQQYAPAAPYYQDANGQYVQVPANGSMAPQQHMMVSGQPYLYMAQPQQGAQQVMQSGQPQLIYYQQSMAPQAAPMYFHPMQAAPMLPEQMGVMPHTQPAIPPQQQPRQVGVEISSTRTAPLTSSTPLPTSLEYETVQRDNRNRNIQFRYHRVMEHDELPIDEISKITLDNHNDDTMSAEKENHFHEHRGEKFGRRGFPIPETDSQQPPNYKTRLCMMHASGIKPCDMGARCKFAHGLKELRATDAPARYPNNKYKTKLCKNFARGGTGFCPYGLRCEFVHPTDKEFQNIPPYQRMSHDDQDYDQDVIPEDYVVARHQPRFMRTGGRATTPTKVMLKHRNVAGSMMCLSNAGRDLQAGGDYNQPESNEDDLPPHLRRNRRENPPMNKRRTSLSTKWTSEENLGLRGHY
LYPLA2 inh: counter-screen for PME1 inhibitors: inhibitors of human LYPLA2 | AID 2177 | recombinant LYPLA2, FP-Rh probe fluorescence polarization | hit rate 0.38% among 320,000 | O95372 | inhibition, % at 5.9 µM;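 active means inhibition above the screen-wide mean plus 3 SD, limit set per campaign, cut at about 26% in these data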
Target sequence (O95372 whole entry, looked up): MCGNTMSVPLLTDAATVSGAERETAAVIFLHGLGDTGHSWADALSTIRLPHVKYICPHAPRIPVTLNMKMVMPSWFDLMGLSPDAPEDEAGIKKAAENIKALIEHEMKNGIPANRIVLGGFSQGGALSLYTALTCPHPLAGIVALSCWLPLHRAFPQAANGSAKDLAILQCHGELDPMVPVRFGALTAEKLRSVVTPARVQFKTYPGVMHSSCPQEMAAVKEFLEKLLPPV
PME-1 inh: blocks human protein phosphatase methylesterase 1; Q9Y570; recombinant PME-1, FP-Rh probe fluorescence polarization; inhibition, % at 5.9 µM; hit rate 0.53% among 320,000; AID 2130;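 active means inhibition above the campaign mean of all compounds plus 3 SD, cut at about 26% in these data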;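 further: competitive labeling of PME-1 active site by serine hydrolase directed probe; inhibitors block probe labeling so polarization falls and inhibition rises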
Fam108B counter: blocks mouse Fam108B hydrolase in RBBP9 counter-screen; hit rate 0.33% among 300,000; inhibition, % at 9.51 µM; recombinant Fam108B, FP-Rh probe fluorescence polarization; AID 1947;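 active means inhibition above the screen mean inhibition plus 3 SD, computed separately per campaign, cut at about 18% in these data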;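 further: inhibitors lower polarization as less probe binds the enzyme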
PREPL inh: human PREPL enzyme inhibition; Q4J6C6; recombinant PREPL, fluorescence polarization activity-based probe; inhibition, % at 5.96 µM; hit rate 0.68% among 320,000; AID 2751; in the data active means inhibition above about 43%
Each line names hits and unclear results; the compound was inactive in the other large screens.

C=CC[C@@H](CC(=O)N[C@H](CO)Cc1ccccc1)C(=O)N[C@H](COC(=O)[C@@H](CC=C)Cc1ccc(F)cc1)Cc1ccccc1	none (no result: LYPLA1 inh, MEX-5 binding, LYPLA2 inh, PME-1 inh, Fam108B counter)
N#C/C(=C\c1cc(O)c(O)c(O)c1)C(N)=O	MEX-5 binding -26.8
CC(OC(=O)c1ccccn1)C(=O)Nc1nc(-c2ccc(F)c(F)c2)cs1 (stereo not drawn)	none (no result: LYPLA1 inh, MEX-5 binding, LYPLA2 inh, PME-1 inh, Fam108B counter)
Nc1ccc2oc(-c3ccccc3Cl)nc2c1	none
COc1ccc(-c2nc(NC(=O)c3[nH]c(C)c(C(C)=O)c3C)sc2C)cc1	PME-1 inh 46.8
COc1cc(C(CC(=O)N2CCCC2)c2c(OC)cc(OC)c3ccc(=O)oc23)cc(OC)c1OC (stereo not drawn)	MEX-5 binding -38.6
CC(C)N1CCc2c(sc(NC(=O)c3ccc4ccccc4c3)c2C(N)=O)C1	MEX-5 binding -37.4
Nc1ncnc(NNC(=O)CNC(=O)c2c(F)cccc2Cl)c1[N+](=O)[O-]	MEX-5 binding -65.7
COc1cc(C2C(C#N)=C(N)OC3=C2C(=O)CCC3)c([N+](=O)[O-])cc1OC (stereo not drawn)	MEX-5 binding -62.8, Fam108B counter 19.1
Cc1cccc2cc(/C=N/Nc3ccc(C(=O)O)cc3)c(Cl)nc12	PME-1 inh 35.6
COC(=O)c1cc(Br)c(N)cc1OC	none
CCCN(CC(=O)Nc1ccccc1C)C(=O)COC(=O)CSc1ccc([N+](=O)[O-])cc1	PME-1 inh 28.1
COc1ccc(CCNC(=O)c2c(C)cc(=O)oc2C)cc1OC	none
Cc1cc[n+](C2=C([O-])c3ccccc3C(=O)/C2=N\S(=O)(=O)c2cccs2)cc1C	MEX-5 binding -33.7
O=C(Cn1cnc([N+](=O)[O-])c1)Nc1ccc(F)c(Cl)c1	none (no result: LYPLA1 inh, LYPLA2 inh, PME-1 inh, Fam108B counter, PREPL inh)
CC(=O)Oc1c(I)cc(I)cc1C(=O)Nc1ccc(Cl)cc1	PME-1 inh 60.6
O=S(=O)(c1ccccc1)N1CCCC1c1nc2ccccc2s1 (stereo not drawn)	none
C/C(=N/Nc1nc(-c2ccccc2F)nc2ccccc12)c1ccccc1O	PME-1 inh 26.4 (no result: MEX-5 binding)
O=C(NCCN1CCN(c2cccc(Cl)c2)CC1)Nc1ccccc1	none
O=C(NC(C(=O)N/N=C/c1cc([N+](=O)[O-])ccc1O)c1n[nH]c(=O)c2ccccc12)c1ccccc1 (stereo not drawn)	PME-1 inh 48.7
Cc1cc(C(=O)CN2C(=O)C(=O)N(Cc3ccccc3)C2=O)c(C)n1Cc1ccc(F)cc1	none (no result: MEX-5 binding, Fam108B counter)
CCc1ccc(OC)c(S(=O)(=O)Nc2ccc(Cc3ccncc3)cc2)c1	PME-1 inh 27.0
Cc1cc(-c2cccs2)c2c(N)c(C(=O)c3ccc4c(c3)OCO4)sc2n1	none
Cc1ccc(C)c(N2CCN(C(=O)c3ccc(CSc4nc5ccncc5[nH]4)cc3)CC2)c1	none
COc1cc(NC(=O)CSc2nc3ncnc(N)c3[nH]2)c(C(=O)O)cc1OC	MEX-5 binding -30.7
COc1ccc(C(=O)O/N=C(/c2ccccc2)c2ccncc2)cc1	PREPL inh 87.5
COc1ccccc1NC(=O)COC(=O)C1CC2C=CC1C2 (stereo not drawn)	none
COc1ccc(-n2c(C)cc(C(=O)COc3ccc(C)nc3[N+](=O)[O-])c2C)cc1	LYPLA2 inh 26.4
COc1ccc(N2CCN(C(=O)CCNS(=O)(=O)c3cccs3)CC2)cc1	none
COc1c(S(=O)(=O)NCCN2CCOCC2)ccc(Cl)c1Cl	PREPL inh 43.8
Cc1ccc(CN2C(=O)N/C(=C\c3ccc(-c4ccc(C(=O)O)cc4C)o3)C2=O)cc1	PREPL inh 77.8 (no result: MEX-5 binding)
Cc1cc2cc(CNC(=O)c3cc4ccccc4o3)ccc2n1C	PREPL inh 65.0
Cc1nc(C(=O)NC2CCCCC2)sc1C1(C)CC(c2cccnc2)=NO1 (stereo not drawn)	LYPLA2 inh 26.2
CCOC(=O)c1c(NC(=O)C2COc3ccccc3O2)sc2c1CCN(Cc1ccccc1)C2 (stereo not drawn)	none
COc1cc(C(c2c(C)[nH][nH]c2=O)c2c(C)[nH][nH]c2=O)cc([N+](=O)[O-])c1O	MEX-5 binding -81
CCCCN1C(=O)/C(=C/C=C2\Oc3ccccc3N2CC)SC1=S	MEX-5 binding -28.3 (no result: LYPLA1 inh, LYPLA2 inh, PME-1 inh, Fam108B counter, PREPL inh)
CCN(CC)c1ccc(N=Nc2ncn[nH]2)cc1	MEX-5 binding -51.9
O=C(Nc1ccccc1F)C(=Cc1sc(N2CCOCC2)nc1-c1ccccc1)C(=O)Nc1ccccc1F	MEX-5 binding -43.2
CC(=O)c1ccc(C(=O)Nc2sc3c(c2C(N)=O)CCN(Cc2ccccc2)C3)cc1	MEX-5 binding -37.4
CC1(C)CC(=O)C2=C(C1)OC(N)=C(C#N)C2c1cc2c(cc1[N+](=O)[O-])OCO2 (stereo not drawn)	MEX-5 binding -55.7
N#CC(C#N)=NNc1ccc(S(=O)(=O)N2CCCCC2)cc1	PME-1 inh 28.4
Cc1ccc2ccc(C3C(=O)c4ccccc4C3=O)nc2c1	MEX-5 binding -40.5
CCOC(=O)c1cnc(-n2nc(C)cc2C)nc1Nc1ccc(OC)cc1	none
CN(C=[N+](C)C)c1cccc2c1C(=O)c1ccccc1C2=O	MEX-5 binding -27.7
CCOc1ccc(N2CC(C(=O)Nc3nnc(C4CCCCC4)s3)CC2=O)cc1 (stereo not drawn)	none
Cc1ccc(S(=O)(=O)c2nnn3c2nc(N2CCOCC2)c2ccccc23)c(C)c1	PME-1 inh 27.1
COc1ccc(NC(=O)C2Cc3ccccc3CN2C(=O)c2ccccc2)cn1 (stereo not drawn)	MEX-5 binding -38.0
CC(C)=CCc1cc(-c2oc3cc(O)cc(O)c3c(=O)c2O)ccc1O	PME-1 inh 34.1
CCOc1cc(C(c2c(C)[nH][nH]c2=O)c2c(C)[nH][nH]c2=O)cc([N+](=O)[O-])c1O	MEX-5 binding -68
COc1cc(C(=O)Oc2cc(N)n(S(=O)(=O)c3ccc(F)cc3)n2)cc(OC)c1OC	none
O=C(CSc1nnc(SCc2ccccc2)s1)N/N=C/c1c[nH]c2ccccc12	none (no result: LYPLA1 inh, LYPLA2 inh, PME-1 inh, Fam108B counter, PREPL inh)
COc1ccc2c(c1)[C@H]1[C@H](CO2)[C@H](c2ccccc2)[C@]2(C)C(=O)Nc3ccc(F)cc3C(=O)N12	none (no result: LYPLA1 inh, MEX-5 binding, LYPLA2 inh, PME-1 inh, Fam108B counter)
COc1ccc(C(=O)c2sc3nc(C)cc(-c4cccs4)c3c2N)cc1	MEX-5 binding -44.4 (no result: LYPLA1 inh, LYPLA2 inh, PME-1 inh, Fam108B counter, PREPL inh)
Cc1cc(-n2nc3ccccc3n2)c(O)c([N+](=O)[O-])c1	none
O=C(/C=C/c1ccc(O)c(O)c1)OC1C(O)CC(OC(=O)/C=C/c2ccc(O)c(O)c2)(C(=O)O)CC1O (stereo not drawn)	MEX-5 binding -32.3
Cn1c(=N)n(CC(=O)c2ccccc2)c2ccccc21	none
O=C(O)C(=O)/C(=C\c1cccc2ccccc12)c1ccc2ccccc2n1	MEX-5 binding -39.7
C=CCSc1nc(N2CCOCC2)c2c(c1C#N)CC(C)(C)N(C)C2	none
COc1ccc(N2CCN(CC(=O)c3ccccc3)CC2)cc1	none
Cc1ccc(S(=O)(=O)Nc2cc(C)c(O)cc2C)cc1	none
COc1ccc(S(=O)(=O)N2CCOC2CNC(=O)C(=O)NCCN(C)C)cc1 (stereo not drawn)	none
Cc1csc(NC(=O)CSc2nccn2C)n1	none
CC(C)OC(=O)CC(=O)c1sc2nc3c(cc2c1N)CN(C)CC3	MEX-5 binding -30.6
COC(=O)/C(=C(O)\C=C\c1ccccc1[N+](=O)[O-])c1nc2ccccc2[nH]1	PME-1 inh 29.3
Cc1ccc(C(c2c(C)[nH][nH]c2=O)c2c(C)[nH][nH]c2=O)cc1[N+](=O)[O-]	none
